Experimental findings from ChEMBL document CHEMBL4513216, “Probing the Open Global Health Chemical Diversity Library for Multistage-Active Starting Points for Next-Generation Antimalarials” (ACS Infect Dis, 2020) are described below.

Structures are written as SMILES. Out of some 69,000 compounds screened, about 8,600 (12%) showed an effect of 50% or more. The list comes from a sample in which strong results are over-represented; it also holds similar structures and randomly drawn compounds.

The test concerns Plasmodium berghei. The test can be described thus: Screen against P. berghei liver stage (PbLuc), transformed with Luciferase, at 10uM. The class given is functional, HepG2. As to conditions: tested at 10 uM.
Consider `Cc1cnn(CC2CCCN2Cc2nnc(-c3ccccc3)o2)c1` (stereo unspecified), for which the INHIBITION is listed as 40.9%.

Turning to `CCc1ccc(C(=O)N2CCN(CC(O)c3ccccc3)CC2)o1` (stereo unspecified), the INHIBITION is 37.9%.

On to `Cc1cc(NCC(C)C)ccc1C(=O)N(C)C`, for which the INHIBITION is recorded as 21.5%.

Consider `CNC(=O)C1CCN(c2nc3nc[nH]c(=O)c3s2)CC1`, for which the INHIBITION was 24.7%.

As to `CC1CCc2nn(CCNC(=O)C3CCCC3)c(=O)cc2C1` (stereo unspecified), the INHIBITION is -28.1%.

On to `O=C(c1ccncc1F)N1CC[C@@H]2OC(COCC3CC3)CC[C@@H]21` (stereo partly specified), for which the INHIBITION is 14.5%.

In the case of `Cc1ncsc1-c1cc(C(=O)NCCO)ccn1`, the INHIBITION stood at 42.6%.

As for `CN(CC(=O)N1CCOCC(CO)C1)Cc1ccccn1` (stereo unspecified), the INHIBITION was 19.5%.

With `c1cnc(N2CCCn3c(nnc3Cn3cccn3)C2)nc1`, the INHIBITION came to -7.24%.

Consider `Cc1cccc(=O)n1CCC(=O)N1CCC2(CC1)OCCCC2O` (stereo unspecified), for which the INHIBITION was 24.2%.

Consider `Cc1cccc(-n2ncc(C(=O)N3CCn4c(C)nnc4C3)c2C)c1`, for which the INHIBITION turned out to be 60.6%.

As for `c1ccc(NC[C@@H]2CCC[C@@H]3CN(Cc4cccnc4)C[C@@H]32)nc1`, the INHIBITION is listed as 32.2%.

`CCCc1nnc(N2CCC(N3CCCCCC3)CC2)o1`: the INHIBITION is 23.3%.

Take `Cc1cc(C(=O)N2C[C@@H]3CC[C@H]2CN(C)C3)ccc1Cl`: the INHIBITION is 18.2%.

As to `CO[C@@H]1CCN(Cc2cccs2)[C@@H]2CN(Cc3ccncc3)C[C@@H]21`, the INHIBITION was determined as 46.4%.

For the molecule `CCCn1cc(NC(=O)c2cccnc2O)ccc1=O`, the INHIBITION is on record as 58.5%.

For `CC(CC(=O)N1CCCN(Cc2nccn2C)CC1)n1cccc1` (stereo unspecified), the INHIBITION is listed as 18.9%.

Consider `Cc1ccc(C(NC(=O)CN2CCc3cncnc3C2)C2CC2)cc1` (stereo unspecified), for which the INHIBITION was 34.2%.

As for `CCn1ncc2c1CN(CCc1cccc(Cl)c1)CC2COC` (stereo unspecified), the INHIBITION was determined as 59.3%.

Regarding `Cc1cc(N2CCC(NC(=O)CCC3CCCO3)CC2)nc(C)n1` (stereo unspecified), the INHIBITION was found to be 62.2%.

As for `CCC(C)c1csc(NC(=O)Cc2csc(-c3nnc[nH]3)n2)n1` (stereo unspecified), the INHIBITION was found to be 93.4%.

On to `CC(C)c1noc(C(C)N2CCN(Cc3cccnc3)CC2)n1` (stereo unspecified), for which the INHIBITION is on record as 15.5%.

On to `O=C(NC1CC1)c1cc(NC(=O)N2CCOCC2)ccc1Cl`, for which the INHIBITION was 68.3%.

As for `Cc1ccc(NC2CCN(C(=O)c3cc(C)no3)CC2)nn1`, the INHIBITION was -25.85%.

For the molecule `N#CC1(C(=O)N2CCCN(Cc3cscn3)CC2)CCCCC1`, the INHIBITION is listed as -54.6%.

On to `Cc1cc(N(C)CCCn2cccn2)nc(-c2cccnc2)n1`, for which the INHIBITION came out at -37.2%.

`O=c1[nH]c(N2CCOCC2)nc2c1CN(Cc1cccnc1)CC2`: the INHIBITION is -4.51%.

With `Cc1cc(C(=O)N2CCC3(CC2)c2nc[nH]c2CCN3CC(C)C)no1`, the INHIBITION came out at 20.4%.

For `NC(=O)CN1CCCN(C(=O)Cc2ccc3ccccc3c2)CC1`, the INHIBITION came out at -9.98%.

Regarding `Cc1ccc(CNC(=O)CN(C)CC2CCN(CCO)CC2)s1`, the INHIBITION stood at 53.8%.

For the molecule `Nc1ccnn1C1CCN(Cc2ccccc2)C1` (stereo unspecified), the INHIBITION is on record as 43.1%.

On to `COCC(=O)N[C@H](C(=O)NC(C)c1cc(C)ccc1C)C(C)C` (stereo partly specified), for which the INHIBITION stood at 57.4%.

Turning to `CCN(Cc1ccccc1O)CC1(C)Cc2c(N)nc(N)nc2O1` (stereo unspecified), the INHIBITION is reported as 16.7%.

Consider `FC(F)(F)c1ccc(-c2cc(NC3CCNCC3)nc3[nH]ccc23)nc1`, for which the INHIBITION was 18.5%.

As to `c1ccc(-n2cc(CN3CCCC3Cn3cncn3)nn2)cc1` (stereo unspecified), the INHIBITION was 50.3%.

In the case of `Cc1cccc(CN2C(=O)CCC23CCN(c2ncc(F)cn2)CC3)n1`, the INHIBITION is -26.8%.

For the molecule `O=C(NC1CCCC1)NC1CCc2[nH]c(=O)ccc2C1` (stereo unspecified), the INHIBITION is listed as 34.9%.

For `COc1ncc(NC(=O)c2ccco2)c(OC)n1`, the INHIBITION was determined as 36.6%.

Take `Cn1cc(CN2C[C@@H]3CCCO[C@@H]3[C@H](N3CCCC3=O)C2)cn1`: the INHIBITION was -3.51%.

Consider `COc1cccc(CNCc2c(C)nn(C)c2N(C)C)c1`, for which the INHIBITION is 38.95%.

Consider `OC1(Cn2ccc3ncccc32)CCN(Cc2ccccn2)CC1`, for which the INHIBITION is given as 50.6%.

With `COc1ccc(C)cc1C(C)NS(=O)(=O)c1ccc2c(c1)CCC(=O)N2` (stereo unspecified), the INHIBITION is 54.5%.

For `CN(Cc1nnc2ccccn12)C(=O)CCNC(=O)C(C)(C)C`, the INHIBITION is reported as 8.77%.

Take `NC(=O)N1CC[C@H](O)[C@@H]1Cc1ccccc1`: the INHIBITION was determined as 46.9%.

With `COc1ccc(CN2CCn3c(CNS(C)(=O)=O)nnc3C2)cc1`, the INHIBITION came to 13.1%.

For `CCC(CO)N(Cc1ccsc1)CC1CC1` (stereo unspecified), the INHIBITION amounted to 50.7%.

Turning to `CC(C(=O)NCc1ccc(N2CCCC2)nc1)S(C)(=O)=O` (stereo unspecified), the INHIBITION is 45.7%.

With `Cc1cc(N2CCOCC2)nc(N(C)CCO)c1C#N`, the INHIBITION was 12.3%.

Consider `OC(COc1ccc(F)cc1)CN1CCC(Cn2cccn2)CC1` (stereo unspecified), for which the INHIBITION was determined as 22.9%.

As for `CN(CCCNC(=O)C1CCc2cn[nH]c2C1)c1ccccc1` (stereo unspecified), the INHIBITION stood at 24.3%.

As for `CCCc1nc(N[C@H]2COC[C@@H]2N2CCCCC2)c2cnn(C)c2n1`, the INHIBITION is given as -19.8%.

`O=C(Cc1cccs1)NCC1(O)CCc2ccccc2C1` (stereo unspecified): the INHIBITION was 37.4%.

Regarding `CNc1ncccc1CN1CCCCC1c1cc(C)n2ccnc2n1` (stereo unspecified), the INHIBITION is given as 13%.

On to `CNC(=O)c1cc2c(nc1N(C)C)CCN(c1ncc(C)cn1)CC2`, for which the INHIBITION is recorded as 57.5%.

As for `CN(C(=O)c1ccncc1)c1nnc(C2CCOC2)s1` (stereo unspecified), the INHIBITION is 1.25%.

On to `O=C(CCOCc1ccccc1)NS(=O)(=O)N1CCOc2ccccc21`, for which the INHIBITION was determined as -13.6%.
